# Reference: PubChem BioAssay (NCI)
# Compounds without any hit were thinned out: in the full panel of roughly 83,000, 20% have a hit.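 Values shown are percent growth following 48 h exposure of cells in 96-well plates to a single concentration of compound; below 10 was considered active.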 The source made the active and inactive calls.
# Tested on: MDA-MB-468 breast
# Assay: NCI-60 one-dose screen, 48 h (100 = growth as untreated, 0 = no growth, -100 = all killed)
# Conditions: 10 µM unless noted
row,SMILES,growth
1,O=P1(NCCCl)OCCCN1CCCl (stereo not drawn),99.1% (inactive)
2,C1CCC([PH+](C2CCCCC2)C2CCCCC2[PH+](C2CCCCC2)C2CCCCC2)CC1.[Au].[CH-]1CCCCC1CC1CCCC[N-]1 (stereo not drawn),-61.8% (active)
3,CN1C(=O)[C@]23SSC1(C)C(=O)N2[C@H]1Nc2ccccc2C1([C@@]12c4ccccc4N[C@@H]1N1C(=O)C4(C)SS[C@]1(C(=O)N4C)[C@H]2O)[C@@H]3O (stereo partly drawn),-88.9% (active)
4,Cc1cc(NC(=O)CCc2ccc(N3C(N)=NC(N)=NC3(C)C)cc2)ccc1S(=O)(=O)F,32.4% (inactive)
5,O=C(c1cccc(O)c1O)c1cn(Cc2ccc(F)cc2)c2cccc(O)c12,27% (inactive)
6,COc1ccn(C)c(=O)c1C#N,102% (inactive)
7,[Cl][Hg][c]1ccc(Cl)s1,-61% (active)
8,[O]=[Sn]([CH]1CCCCC1)[CH]1CCCCC1,-92.2% (active)
